# Results published in PubChem BioAssay (NCATS).
# Results filed as inconclusive are left out. The source made the active and inactive calls. The call rests on the fitted dose curve; in most records, active means well fitted inhibition curve with a large enough effect; inconclusive means small, poorly fitted or top-dose-only effect; inactive means flat fitted curve, though single readings scatter.
# Target: Glutathione peroxidase 1 (Homo sapiens) (UniProt P07203)
# Assay: Primary qHTS Assay for Inhibitors of Recombinant Selenoprotein Glutathione Peroxidase 1 (GPX1) (AID 1845191); further: nearly all actives have a fitted effect of over 65% in size; on activity, negative = inhibition: on the % scale 0 is the no-effect control and ±100 the full control effect
# Settings: recombinant GPX1, GR-coupled NADPH fluorescence, 15 min; series mostly up to 27.7 µM; activity, negative = inhibition: at the top concentration
# Procedure, shortened: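 NADPH consumption tracked by fluorescence at 340/450 nm between t=0 and t=15 min, room temperature. Final mix: 10 nM GPX1, 100 nM glutathione reductase, 1 mM GSH, 0.5 mM NADPH, 0.5 mM cumene hydroperoxide, 0.01% BSA; 30 min compound–enzyme preincubation.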
# Chain of Glutathione peroxidase 1 (Homo sapiens) (P07203 whole entry, looked up): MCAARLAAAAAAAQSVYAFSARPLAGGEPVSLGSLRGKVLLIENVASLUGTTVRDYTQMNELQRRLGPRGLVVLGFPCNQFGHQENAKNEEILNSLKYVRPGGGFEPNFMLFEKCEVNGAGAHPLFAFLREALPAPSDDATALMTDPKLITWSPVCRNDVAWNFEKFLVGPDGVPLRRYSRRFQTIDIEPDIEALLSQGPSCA
SMILES,"activity, negative = inhibition",outcome
NC[C@H]1CCC[C@@H](CNC(=O)[C@@H](Cc2c[nH]c3ccccc23)NC(=O)N2CCC3(C=Cc4ccccc43)CC2)C1,-7.75% (inactive),–
COC(=O)C(Cc1ccccc1)NC(=O)c1ccccc1 (stereo not drawn),3.9% [at 48.8 µM] (inactive),–
COc1cnc(-c2ccc(Cn3c(CC(C)(C)C(=O)O)c(SC(C)(C)C)c4cc(OC[C@@H]5Cc6ccccc6N5C(C)=O)ccc43)cc2)nc1,-16% (inactive),–
CCc1nn(CCO)c(CC)c1Oc1cc(C#N)cc(C#N)c1,–,inactive [at 48.8 µM]
CC(=O)OC1(C)CC(O)C2(O)C=COC(OC3OC(CO)C(O)C(O)C3O)C12 (stereo not drawn),–,inactive
C/C=C/C=C/C=C/C(=O)O[C@@H]1[C@@H](OC)C2=C(C(=O)N(C(CCC(=O)O)C(=O)O)C2)[C@@]2(C)CCCC(C)(C)[C@H]12 (stereo partly drawn),-6.53% (inactive),–
N=C(N)c1ccc2nc(-c3cc(CC(=O)NC(CC(=O)O)C(=O)O)cc(-c4cc(S(N)(=O)=O)ccc4O)c3O)[nH]c2c1 (stereo not drawn),4% [at 48.8 µM] (inactive),–
O=C(O)C1(c2ccc(-c3ccc(Cl)c(Cl)c3)c(F)c2)CC1,–,inactive [at 48.8 µM]

# Target: Phospholipid hydroperoxide glutathione peroxidase GPX4 (Homo sapiens) (UniProt P36969)
# Assay: Primary qHTS Assay for Inhibitors of Recombinant Selenoprotein Glutathione Peroxidase 4 (GPX4) (AID 1845192); further: nearly all actives have a fitted effect of over 65% in size; on activity change, negative = inhibition: on the % scale 0 is the no-effect control and ±100 the full control effect
# Settings: recombinant GPX4, GR-coupled NADPH fluorescence, 15 min; series mostly up to 27.8 µM; activity change, negative = inhibition: at the top concentration
# Procedure, shortened: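 NADPH consumption followed by fluorescence at 340/450 nm, t=0 and after 15 min at room temperature. Reaction started with cumene hydroperoxide (0.5 mM final) after 30 min compound–GPX4 preincubation; final 200 nM GPX4, 100 nM GR, 1 mM GSH, 0.5 mM NADPH.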
# Chain of Phospholipid hydroperoxide glutathione peroxidase GPX4 (Homo sapiens) (P36969 whole entry, looked up): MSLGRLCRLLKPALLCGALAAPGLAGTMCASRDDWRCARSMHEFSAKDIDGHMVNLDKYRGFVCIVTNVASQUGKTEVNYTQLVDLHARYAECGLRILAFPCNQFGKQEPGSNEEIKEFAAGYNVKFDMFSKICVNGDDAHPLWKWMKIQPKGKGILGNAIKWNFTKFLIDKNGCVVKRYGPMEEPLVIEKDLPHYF
SMILES,outcome,"activity change, negative = inhibition",Potency
Fc1ccccc1-c1nc2ccn(Cc3ccc(-c4ccc(C(F)(F)F)cc4C(F)(F)F)nn3)cc-2n1,inactive [at 50 µM],–,–
COc1cncc(C#Cc2ccccn2)c1,–,3.04% [at 50 µM] (inactive),–
CC(=O)O[C@H]1[C@H](OC(=O)C(C)C)[C@]2(C)OC3(CC[C@]2(C)[C@H]2CCC[C@]4(CO4)[C@]12C)COC(=O)C3 (stereo partly drawn),–,-16.2% (inactive),–
Cc1noc2c1-c1ccccc1C(c1ccc(Cl)cc1)=N[C@H]2CC(N)=O,–,–,inactive
CC(C)c1cc2c(c(O)c1O)[C@@]13CCCC(C)(C)C1[C@@H](O)[C@@H]2OC3=O (stereo partly drawn),–,-8.54% (inactive),–
Cn1c2ccc(NC(=O)c3ccccc3)cc2c(=O)n2nc(C(=O)O)cc12,–,11.7% (inactive),–
COc1c(-c2ccc(O)cc2)cc(OC)c2c1oc1cc(O)c(OC3OC(CO)C(O)C3O)cc12 (stereo not drawn),–,-14.1% (inactive),–
CCOC(=O)c1ccc(NC2CCCCC2)c(N)c1,–,-2.13% [at 50 µM] (inactive),–
C[C@]12CC[C@@H]3c4ccc(O)cc4CC[C@H]3[C@@H]1C[C@@H](O[C@@H]1O[C@H](C(=O)O)[C@@H](O)[C@H](O)[C@H]1O)[C@@H]2O,–,-35.3% [at 50 µM] (inactive),–
OCC1=C[C@@H](O)[C@@H]2C=CO[C@@H](O[C@@H]3O[C@H](CO)[C@@H](O)[C@H](O)[C@H]3O)[C@H]12,inactive,–,–
COc1cccc2c1c(O)c(C(=O)N(C)c1ccc(C(F)(F)F)cc1)c(=O)n2C,–,–,inactive
COc1ccc(-c2ccn(CC[C@](C)(C(=O)NO)S(C)(=O)=O)c(=O)c2)c(F)c1,–,-3.71% [at 50 µM] (inactive),–
CCCC(C(=O)O)c1c(C)nc2ccc(Cl)cc2c1-c1ccccc1 (stereo not drawn),–,-7.92% [at 50 µM] (inactive),–
COc1cnc(-n2cnc(C)n2)c2[nH]cc(C(=O)C(=O)N3CCN(C(=O)c4ccccc4)CC3)c12,–,1.64% [at 50 µM] (inactive),–
CCOc1ccc(-c2cc(NC(=O)c3c(F)cccc3F)c(C(=O)O)s2)cc1,–,-2.74% [at 50 µM] (inactive),–
O=C(OCC1=C[C@@H](O)[C@@H]2C=CO[C@@H](O[C@@H]3O[C@H](CO)[C@@H](O)[C@H](O)[C@H]3O)[C@H]12)c1ccc(O)cc1,–,2.31% (inactive),–
CC(=O)O[C@@H]1C[C@@H](C)[C@](O)(CCC2=CC(=O)OC2)[C@@]2(C)CCCC(C)(C)C12 (stereo partly drawn),–,-16.7% (inactive),–

SMILES,outcome,"activity change, negative = inhibition",Potency
N#Cc1cccc(-c2nc(-c3cccnc3)no2)c1,–,10.4% (inactive),–
CCN=C1N[C@@H]2[C@@H](O)[C@H](O)[C@@H](CO)O[C@@H]2S1,–,3.55% [at 50 µM] (inactive),–
O=C(Nc1ccccc1)Nc1ccc(-c2ccc(C(=O)C3CCCC3C(=O)O)cc2)cc1 (stereo not drawn),–,-5.45% [at 50 µM] (inactive),–
CCOc1nc2c(N)ncnc2n1CC,–,-0.248% [at 50 µM] (inactive),–
CCCCOc1nc(N)c2c(n1)N(Cc1cccc(CN3CCCC3)c1)CC(=O)N2,–,-2.11% [at 50 µM] (inactive),–
CC(C)(O)C1OC1C1=CC(=O)C2(C)OC2C1O (stereo not drawn),inactive [at 50 µM],–,–
Cc1cc(OCCN2CCOCC2)nn1-c1ccc2ccccc2c1,–,16.2% [at 50 µM] (inactive),–
COc1cc(O)c(C(=O)O)c(CCc2ccccc2)c1,–,-11.6% [at 50 µM] (inactive),–
CC(C)c1ccc2c(c1)CCC1[C@](C)(C(=O)O)CCC[C@]21C (stereo partly drawn),–,-22.5% [at 50 µM] (inactive),–
O=C(O)c1cc(C(F)(F)F)ccc1N1CC[C@H](OCc2ccccn2)C1,–,-5.58% [at 50 µM] (inactive),–
NC[C@H]1CCC[C@@H](CNC(=O)[C@@H](Cc2c[nH]c3ccccc23)NC(=O)N2CCC3(C=Cc4ccccc43)CC2)C1,–,-11.7% (inactive),–
COC(=O)C(Cc1ccccc1)NC(=O)c1ccccc1 (stereo not drawn),–,-14.3% [at 50 µM] (inactive),–
COc1cnc(-c2ccc(Cn3c(CC(C)(C)C(=O)O)c(SC(C)(C)C)c4cc(OC[C@@H]5Cc6ccccc6N5C(C)=O)ccc43)cc2)nc1,–,-13.6% (inactive),–
CCc1nn(CCO)c(CC)c1Oc1cc(C#N)cc(C#N)c1,–,5.03% [at 50 µM] (inactive),–
CC(=O)OC1(C)CC(O)C2(O)C=COC(OC3OC(CO)C(O)C(O)C3O)C12 (stereo not drawn),inactive,–,–
N=C(N)c1ccc2nc(-c3cc(CC(=O)NC(CC(=O)O)C(=O)O)cc(-c4cc(S(N)(=O)=O)ccc4O)c3O)[nH]c2c1 (stereo not drawn),–,1.47% [at 50 µM] (inactive),–
O=C(O)C1(c2ccc(-c3ccc(Cl)c(Cl)c3)c(F)c2)CC1,–,8.64% [at 50 µM] (inactive),–

# Target: Luciferin 4-monooxygenase (Photinus pyralis) (UniProt P08659)
# Assay: Primary firefly luciferase (FLuc) qHTS assay for identification of artifact compounds. (AID 1845220); further: nearly all actives have a fitted effect of over 60% in size;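 on activity change, negative = inhibition: plate controls were DMSO vehicle for no effect and no enzyme for full effect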
# Settings: purified firefly luciferase, luminescence, 5 min; series mostly up to 54.1 µM; activity change, negative = inhibition: at the top concentration
# Procedure, shortened: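 Compounds sat 15 min at room temperature with 10 uM luciferin and 10 uM ATP (pH 7.6 Tris acetate). Firefly luciferase (10 nM final) was then added, and luminescence was read 5 min later. Data normalized to no-enzyme and DMSO controls were Hill-fitted.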
SMILES,outcome,"activity change, negative = inhibition"
Fc1ccccc1-c1nc2ccn(Cc3ccc(-c4ccc(C(F)(F)F)cc4C(F)(F)F)nn3)cc-2n1,inactive,–
Cc1noc2c1-c1ccccc1C(c1ccc(Cl)cc1)=N[C@H]2CC(N)=O,–,1.35% (inactive)
C[C@]12CC[C@@H]3c4ccc(O)cc4CC[C@H]3[C@@H]1C[C@@H](O[C@@H]1O[C@H](C(=O)O)[C@@H](O)[C@H](O)[C@H]1O)[C@@H]2O,–,-14.7% (inactive)
OCC1=C[C@@H](O)[C@@H]2C=CO[C@@H](O[C@@H]3O[C@H](CO)[C@@H](O)[C@H](O)[C@H]3O)[C@H]12,–,1.61% (inactive)
COc1cccc2c1c(O)c(C(=O)N(C)c1ccc(C(F)(F)F)cc1)c(=O)n2C,–,1.6% (inactive)
NCCCCN(Cc1nc2ccccc2[nH]1)[C@H]1CCCc2cccnc21,inactive [at 25.7 µM],–
CCCC(C(=O)O)c1c(C)nc2ccc(Cl)cc2c1-c1ccccc1 (stereo not drawn),–,-2.85% (inactive)
COc1cnc(-n2cnc(C)n2)c2[nH]cc(C(=O)C(=O)N3CCN(C(=O)c4ccccc4)CC3)c12,inactive,–
O=C(OCC1=C[C@@H](O)[C@@H]2C=CO[C@@H](O[C@@H]3O[C@H](CO)[C@@H](O)[C@H](O)[C@H]3O)[C@H]12)c1ccc(O)cc1,–,1.38% [at 25.7 µM] (inactive)
CC(=O)O[C@@H]1C[C@@H](C)[C@](O)(CCC2=CC(=O)OC2)[C@@]2(C)CCCC(C)(C)C12 (stereo partly drawn),–,0.813% (inactive)
CCN=C1N[C@@H]2[C@@H](O)[C@H](O)[C@@H](CO)O[C@@H]2S1,–,-5.15% (inactive)
CCOc1nc2c(N)ncnc2n1CC,inactive,–
CCCCOc1nc(N)c2c(n1)N(Cc1cccc(CN3CCCC3)c1)CC(=O)N2,inactive,–
CC(C)(O)C1OC1C1=CC(=O)C2(C)OC2C1O (stereo not drawn),–,3.48% (inactive)
Cc1cc(OCCN2CCOCC2)nn1-c1ccc2ccccc2c1,–,-2.11% (inactive)
COC(=O)C1=CO[C@@H](O[C@@H]2O[C@H](CO)[C@@H](O)[C@H](O)[C@H]2O)[C@@H]2C(CO)=CC[C@H]12,–,2.31% (inactive)
O=C(O)c1cc(C(F)(F)F)ccc1N1CC[C@H](OCc2ccccn2)C1,–,-10% (inactive)
NC[C@H]1CCC[C@@H](CNC(=O)[C@@H](Cc2c[nH]c3ccccc23)NC(=O)N2CCC3(C=Cc4ccccc43)CC2)C1,inactive,–
COc1cnc(-c2ccc(Cn3c(CC(C)(C)C(=O)O)c(SC(C)(C)C)c4cc(OC[C@@H]5Cc6ccccc6N5C(C)=O)ccc43)cc2)nc1,inactive,–
CCc1nn(CCO)c(CC)c1Oc1cc(C#N)cc(C#N)c1,inactive,–
CC(=O)OC1(C)CC(O)C2(O)C=COC(OC3OC(CO)C(O)C(O)C3O)C12 (stereo not drawn),–,2.45% [at 25.7 µM] (inactive)
